Assay outcomes (PubChem)
Rows were chosen to be rich in hits. Some 3% of all compounds tested hit in one or more screens of this group.
SKOV3 invasion – Primary qHTS assay for Inhibitors of ovarian cancer metastasis using an organotypic tumor microenvironment (TME) model | SKOV3ip1-GFP adhesion/invasion on 3D omental model, fluorescence | Potency, µM (titrated, usually from 45.8 µM), actives largely listed as inhibitors | 0.1% of 46,000 active; further: nearly all actives have a fitted effect of over 65% in size
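A 3D layer of primary human omental fibroblasts, mesothelial cells, fibronectin and collagen I, grown 48 hr, received SKOV3ip1-GFP cells in serum-free medium plus compounds at 0.36-46 umol/L. After 2 hr RT and 16 hr 37 C, fixed adherent GFP cells were counted; normalized to DMSO and tomatine.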
p53null 32C tox – qHTS Screen for Compounds that Selectively Target Cancer Cells with p53 Mutations: Cytotoxicity of p53 Null Cells at the Permissive Temperature. 0.62% of 55,000 active. Potency, µM (doses to about 46.1 µM), usual class: cytotoxic. AID 903, 2007. H1299-neo p53 null cells, ATP luminescence, 24 h, 32C; further: nearly all actives have a fitted effect of over 55% in size
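Cytotoxicity: H1299-neo (no p53), 32C, 24 h treatment. Concentrations up to 46 uM. Readout cellular ATP, luminescence. Normalization to DMSO basal and tamoxifen 100 uM maximal kill.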
p53null 39C tox – qHTS Screen for Compounds that Selectively Target Cancer Cells with p53 Mutations: Cytotoxicity of p53 Null Cells at the Nonpermissive Temperature; H1299 p53-null (neo) cells, 39C, ATPlite viability, 24 h; Potency, µM (doses to about 46.1 µM), actives largely listed as cytotoxic; 0.97% of 55,000 active; AID 904, 2007; further: nearly all actives have a fitted effect of over 50% in size
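ATP-luminescence viability readout (ATPlite, 20 min RT) after 24 hr compound treatment at 39C of H1299-neo or H1299-p53A138V cells; titration up to 46 uM; normalized to DMSO and 100 uM tamoxifen; Hill-fit AC50.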
mTORC1 inh – Acumen qHTS Assay for Inhibitors of the mTORC1 Signaling Pathway in MEF (Tsc2-/-, p53-/-) Cells: Sytravon | Tsc2-/- p53-/- MEF, phospho-rpS6 immunofluorescence/PI, 24 h | Potency, µM (series often up to 38.3 µM), hits mostly inhibitors | 0.78% of 44,000 active | AID 493208, 2011; further: nearly all actives have a fitted effect of over 50% in size
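Compounds act on Tsc2-/-, p53-/- fibroblasts carrying an empty vector for 24 h before fixation and dual staining for phospho-S6 and DNA (propidium iodide). Values are percentages of cells above a rapamycin-defined pS6/PI threshold.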
PMP22 txn – Cell-based coincidence reporter assay to measure PMP22 gene transcription in S16 Pmp22-F2sN cells - Primary screen. AID 1508649, 2021. S16 Pmp22-F2sN Schwann cells, FLuc/NLuc coincidence luminescence, 24 h. Potency, µM (top dose mostly 57.5 µM), actives largely listed as inhibitors. 2% of 43,000 active; active means clear falling dose curves in both reporters; inconclusive means both reporters move, but less clearly or upward; inactive means either reporter flat; the % is the NLuc reporter signal
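S16 Schwann cells carrying FLuc/NLuc coincidence reporter in the Pmp22 3' UTR treated with compound 24 h at 37C; FLuc then NLuc luminescence read sequentially by dual-luciferase reagents.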
S16 viability – Cell viability qHTS assay in S16 Pmp22-F2sN cells; Potency, µM (doses to about 57.5 µM), hits mostly cytotoxic; S16 Pmp22-F2sN Schwann cells (luciferase reporters placed in the Pmp22 gene) viability, CellTiter-Glo, 24 h; 0.48% of 43,000 active; further: nearly all actives have a fitted effect of over 65% in size
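Seed 500-1,000 S16 Pmp22-F2sN cells per well in phenol-red-free DMEM with 10% heat-inactivated FBS; pin-add 23 nL compound; incubate 24 h at 37C; add CellTiter-Glo, wait 15 min protected from light; read luminescence.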
A number is an active result; [ ] = dose if it differs, or a comment. Unless noted, the call rests on the fitted dose curve; in most records, active means well fitted curve in the direction sought with a large enough effect; inconclusive means small, poorly fitted or top-dose-only effect, or another doubt; inactive means no such curve, though single readings can be large; an effect the other way counts as inactive or inconclusive.

Results for Cc1cccc(C)c1OCC(=O)Nc1c(C(=O)c2ccccc2)oc2ccccc12 ?
SKOV3 invasion: 10µM; p53null 32C tox: inactive; p53null 39C tox: inactive; mTORC1 inh: inactive; PMP22 txn: inactive; S16 viability: inactive

What do the screens show for `COc1ccc(OC)c(S(=O)(=O)NCC(c2cccs2)S(=O)(=O)c2ccc(F)cc2)c1` (stereo unspecified)?
SKOV3 invasion: inactive; p53null 32C tox: inactive; p53null 39C tox: inactive; mTORC1 inh: inconclusive; PMP22 txn: inconclusive; S16 viability: inconclusive

Results for CCN(CC)c1ccc(C(=O)NCc2ccc3c(c2)CCN3C(=O)c2ccc(F)cc2)cc1 ?
SKOV3 invasion: inactive; p53null 32C tox: inactive; p53null 39C tox: inactive; mTORC1 inh: inactive; PMP22 txn: 7.3µM; S16 viability: inconclusive

Results for COc1cc(NS(=O)(=O)c2ccc(-c3cc(C)no3)cc2)cc(OC)c1 ?
SKOV3 invasion: inactive; p53null 32C tox: inactive; p53null 39C tox: inactive; mTORC1 inh: inconclusive; PMP22 txn: 3.4µM; S16 viability: inconclusive

Results for Clc1ccc(CSc2nc3ncccc3[nH]2)cc1 ?
SKOV3 invasion: inactive; p53null 32C tox: 10µM; p53null 39C tox: inconclusive; mTORC1 inh: inactive; PMP22 txn: inconclusive; S16 viability: inactive

How did CCOc1ccc(-c2nonc2NC(=O)c2oc3ccc(Br)cc3c2C)cc1 do in these assays?
SKOV3 invasion: inactive; p53null 32C tox: 12.6µM; p53null 39C tox: inconclusive; mTORC1 inh: inactive; PMP22 txn: inconclusive; S16 viability: inactive

How did CCOc1ccc(CNC(=O)CSc2c3c(nc4cc(Cl)ccc24)CCCC3)cc1 do in these assays?
SKOV3 invasion: inactive; p53null 32C tox: inactive; p53null 39C tox: inactive; mTORC1 inh: inactive; PMP22 txn: inconclusive; S16 viability: inconclusive

How did COc1ccc(OC)c2sc(N3CCN(C(=O)C(C)(C)C)CC3)nc12 do in these assays?
SKOV3 invasion: inactive; p53null 32C tox: 12.6µM; p53null 39C tox: 11.2µM; mTORC1 inh: inactive; PMP22 txn: inactive; S16 viability: inactive

How did C=C1C(=CC=C2CCC[C@]3(C)[C@@H]([C@H](C)CCCC(C)(C)O)CC[C@@H]23)C[C@@H](O)C[C@@H]1O do in these assays?
SKOV3 invasion: inactive

What do the screens show for `COc1ccc(CNC(=O)c2cc3c(-c4ccc(Cl)cc4)nn(C)c3s2)cc1`?
SKOV3 invasion: inactive; p53null 32C tox: inactive; p53null 39C tox: inactive; mTORC1 inh: inactive; PMP22 txn: inactive; S16 viability: inactive

Results for NC(=O)NN=Cc1ccc([N+](=O)[O-])o1 ?
SKOV3 invasion: inactive

Results for Cc1ccc(NC(=O)c2ccccc2O)cc1 ?
p53null 32C tox: 13µM; p53null 39C tox: 10µM

What do the screens show for `COc1cc(C(=O)Nc2ccc3nc4n(c(=O)c3c2)CCCCC4)cc(OC)c1OC`?
SKOV3 invasion: inactive; p53null 32C tox: inactive; p53null 39C tox: inconclusive; mTORC1 inh: inactive; PMP22 txn: inactive; S16 viability: inconclusive

What do the screens show for `CC(C)CN(C[C@H](O)[C@H](Cc1ccccc1)NC(=O)O[C@H]1CCOC1)S(=O)(=O)c1ccc(N)cc1`?
SKOV3 invasion: inactive

What do the screens show for `CCc1ccc(-c2[nH]nc3nc(-c4cc(OC)ccc4OC)cc(C(=O)O)c23)cc1`?
SKOV3 invasion: inactive; p53null 32C tox: 10µM; p53null 39C tox: 4µM; mTORC1 inh: inconclusive; PMP22 txn: inactive; S16 viability: inactive

How did CN(C(=O)c1ccc(F)cc1C(F)(F)F)C1CCN(c2nnc(-c3ccnn3C)c3ccccc23)CC1 do in these assays?
SKOV3 invasion: inactive

What do the screens show for `Cc1ccc(-n2ncc3c(N(C)Cc4ccccc4)ncnc32)cc1`?
SKOV3 invasion: inactive; p53null 32C tox: 12.6µM; p53null 39C tox: inactive; mTORC1 inh: inactive; PMP22 txn: inactive; S16 viability: inactive

How did O=C1c2[nH]nc(-c3ccccc3O)c2C(c2ccc(Cl)cc2)N1CCc1ccccc1 (stereo unspecified) do in these assays?
SKOV3 invasion: inactive; p53null 32C tox: inactive; p53null 39C tox: 25µM; mTORC1 inh: 16µM; PMP22 txn: inconclusive; S16 viability: inactive

How did Nc1ncn([C@@H]2O[C@H](CO)[C@@H](O)[C@@H]2O)c(=O)n1 do in these assays?
SKOV3 invasion: inactive

What do the screens show for `COc1ccc(NC(=O)c2cnc[nH]2)cc1`?
SKOV3 invasion: inactive; p53null 32C tox: 17.8µM; p53null 39C tox: 7.94µM; mTORC1 inh: inactive; PMP22 txn: inactive; S16 viability: inactive

How did CO[C@H]1/C=C\O[C@@]2(C)Oc3c(C)c(O)c4c(O)c(c(C=NN5CCN(C6CCCC6)CC5)c(O)c4c3C2=O)NC(=O)C(C)=CC=C[C@H](C)[C@H](O)[C@@H](C)[C@@H](O)[C@@H](C)[C@H](OC(C)=O)[C@H]1C do in these assays?
SKOV3 invasion: inactive

How did O=C(Nc1cccc(Cl)c1)c1cnc[nH]1 do in these assays?
SKOV3 invasion: inactive; p53null 32C tox: inactive[9.22 µM]; p53null 39C tox: inactive; mTORC1 inh: inactive; PMP22 txn: inactive; S16 viability: inactive

How did O=C(CCc1ccc(O)cc1)c1c(O)cc(O)cc1O[C@@H]1O[C@H](CO)[C@H](O)[C@H](O)[C@H]1O do in these assays?
SKOV3 invasion: inactive

What do the screens show for `COc1ccc2c3n(c(=NC(=O)c4cccnc4)nc2c1OC)CCN3`?
SKOV3 invasion: inactive

What do the screens show for `CCN(CC)CCNC(=O)Nc1ccc2c(c1)N(Cc1ccccc1)C(=O)c1ccccc1S2`?
SKOV3 invasion: inconclusive; p53null 32C tox: inactive; p53null 39C tox: 18µM; mTORC1 inh: inconclusive; PMP22 txn: inconclusive; S16 viability: inconclusive
